Data: the supplement of paper PMC3334620
Whole data set: some 33,000 sequences, median “E-score (-0.5 to 0.5)” near -0.012, cut for the highest 2% near 0.29. The full list was thinned out, with the highest values kept by preference.

target: T1, Ybr033w (UniProt P38073); assay: PBM E-score (8-mer binding enrichment) (E-score (-0.5 to 0.5)); higher = stronger / more preferred TF binding; conditions: protein concentration: 200 nM; construct: GST-full length
T1 sequence: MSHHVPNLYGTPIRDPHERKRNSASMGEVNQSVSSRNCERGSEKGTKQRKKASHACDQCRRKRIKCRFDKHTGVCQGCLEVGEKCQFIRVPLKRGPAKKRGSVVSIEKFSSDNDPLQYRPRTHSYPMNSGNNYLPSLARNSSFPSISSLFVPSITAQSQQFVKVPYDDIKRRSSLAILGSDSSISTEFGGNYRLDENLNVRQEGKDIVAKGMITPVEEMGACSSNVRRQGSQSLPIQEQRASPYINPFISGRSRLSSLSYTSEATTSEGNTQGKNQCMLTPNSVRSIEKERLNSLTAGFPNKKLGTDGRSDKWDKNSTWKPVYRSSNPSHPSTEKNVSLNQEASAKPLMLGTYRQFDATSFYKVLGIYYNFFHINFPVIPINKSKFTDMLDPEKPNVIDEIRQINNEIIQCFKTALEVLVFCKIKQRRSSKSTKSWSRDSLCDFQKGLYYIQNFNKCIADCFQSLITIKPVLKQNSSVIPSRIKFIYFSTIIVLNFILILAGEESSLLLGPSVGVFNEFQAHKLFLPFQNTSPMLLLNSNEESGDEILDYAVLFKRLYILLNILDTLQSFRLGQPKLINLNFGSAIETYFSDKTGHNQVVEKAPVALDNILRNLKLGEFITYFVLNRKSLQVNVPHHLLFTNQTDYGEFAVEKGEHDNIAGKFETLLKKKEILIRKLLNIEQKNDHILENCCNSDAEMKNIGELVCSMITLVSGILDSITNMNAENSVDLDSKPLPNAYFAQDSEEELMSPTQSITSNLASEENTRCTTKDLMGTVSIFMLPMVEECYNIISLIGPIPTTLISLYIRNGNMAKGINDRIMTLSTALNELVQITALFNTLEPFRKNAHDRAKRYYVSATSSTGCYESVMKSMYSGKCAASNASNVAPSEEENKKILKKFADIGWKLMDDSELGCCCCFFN
In short: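 Universal all-10-mer Agilent arrays, fresh or stripped once, were converted to double-stranded form by primer extension. GST-tagged yeast transcription factors from PURExpress in vitro transcription/translation, full-length or DNA-binding domain only, were applied at about 100-200 nM and detected with fluorescent anti-GST. After masliner normalisation, the Universal PBM Analysis Suite scored each ungapped eight-base word together with its reverse complement by E-score.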

With AAGCCACA as the sequence, how does the “PBM E-score” value read?
The value was -0.0702.

With TCAATTAA as the sequence, how does the “PBM E-score” value read?
The value was 0.252.

With GGACCACA as the sequence, how does the “PBM E-score” value read?
The value was -0.00774.

CAGATTAA was tested. Which “PBM E-score” value did it give?
The value was 0.291.

How did the “PBM E-score” value turn out when AACAGGTG was run?
The value was -0.0949.

Which “PBM E-score” value does the source give for ACAAAGTA here?
Its value is 0.3.

With GTTGAGTA as the sequence, how does the “PBM E-score” value read?
The value was 0.127.

With TGAACAAA as the sequence, how does the “PBM E-score” value read?
Its value is 0.284.

How did the “PBM E-score” value turn out when CCGGATGC was run?
Its value is -0.178.

For ATCAATTA, which “PBM E-score” value is on record?
The value was 0.365.

How did the “PBM E-score” value turn out when CACTTTAG was run?
The value was 0.112.

With AATCAATA as the sequence, how does the “PBM E-score” value read?
Its value is 0.334.

AACTAATC was tested. Which “PBM E-score” value did it give?
Its value is 0.192.

Which “PBM E-score” value does the source give for TTAAAAAA here?
The value was 0.306.

For GGCTCTAC, which “PBM E-score” value is on record?
The value was -0.185.

How did the “PBM E-score” value turn out when TCACTACA was run?
Its value is 0.243.

CACCTATA was tested. Which “PBM E-score” value did it give?
Its value is 0.0106.

How did the “PBM E-score” value turn out when CCGGATCA was run?
Its value is 0.345.

For AACAAACG, which “PBM E-score” value is on record?
The value was 0.183.

Which “PBM E-score” value does the source give for TGTCCACA here?
The value was 0.134.

How did the “PBM E-score” value turn out when ACTTTAAT was run?
The value was 0.114.

How did the “PBM E-score” value turn out when CCCTTTGC was run?
The value was -0.134.

CAGTATCA was tested. Which “PBM E-score” value did it give?
The value was -0.0137.

Which “PBM E-score” value does the source give for CATCCGCA here?
The value was 0.156.

For AAACGATA, which “PBM E-score” value is on record?
The value was 0.213.

How did the “PBM E-score” value turn out when AGAGTAGG was run?
The value was 0.0322.

For GTAATTTA, which “PBM E-score” value is on record?
The value was 0.218.

Which “PBM E-score” value does the source give for CGCAAATC here?
The value was -0.0144.

For AATTTATG, which “PBM E-score” value is on record?
Its value is 0.317.

GTCTTTGA was tested. Which “PBM E-score” value did it give?
Its value is -0.0431.

How did the “PBM E-score” value turn out when CGGAGAAG was run?
Its value is -0.166.

How did the “PBM E-score” value turn out when ATTATGTC was run?
The value was 0.17.

Which “PBM E-score” value does the source give for AATTGATA here?
Its value is 0.255.

ATAGCTTG was tested. Which “PBM E-score” value did it give?
Its value is -0.0519.

ACTTTGGA was tested. Which “PBM E-score” value did it give?
The value was 0.156.

For AGAAATTG, which “PBM E-score” value is on record?
The value was 0.281.

For GTTCGGAA, which “PBM E-score” value is on record?
Its value is 0.316.

For ATTGGTCG, which “PBM E-score” value is on record?
Its value is -0.0127.

GTAAAATA was tested. Which “PBM E-score” value did it give?
Its value is 0.269.

With GGGATAAA as the sequence, how does the “PBM E-score” value read?
The value was 0.317.

For ACTAAATC, which “PBM E-score” value is on record?
Its value is 0.278.

CAGTCTAG was tested. Which “PBM E-score” value did it give?
Its value is -0.137.

With ATTAATGC as the sequence, how does the “PBM E-score” value read?
The value was 0.22.

How did the “PBM E-score” value turn out when AAGATTAA was run?
Its value is 0.289.

Which “PBM E-score” value does the source give for ATAAATAG here?
Its value is 0.254.

How did the “PBM E-score” value turn out when CCCCCCCC was run?
Its value is -0.45.

With CGTCTTCC as the sequence, how does the “PBM E-score” value read?
Its value is -0.215.

AAGGAAAA was tested. Which “PBM E-score” value did it give?
Its value is 0.398.

TAATGGAA was tested. Which “PBM E-score” value did it give?
The value was 0.184.

Which “PBM E-score” value does the source give for ATATAGGG here?
The value was -0.00433.

CGGTTGGA was tested. Which “PBM E-score” value did it give?
Its value is 0.0125.

AGTCCAAC was tested. Which “PBM E-score” value did it give?
The value was -0.12.

How did the “PBM E-score” value turn out when AAATAGAC was run?
The value was 0.101.

With TAGGTGCA as the sequence, how does the “PBM E-score” value read?
Its value is -0.0741.

For CATATGCA, which “PBM E-score” value is on record?
Its value is 0.0648.

CCCACAAC was tested. Which “PBM E-score” value did it give?
Its value is -0.108.

With CGATAATA as the sequence, how does the “PBM E-score” value read?
Its value is 0.0851.

How did the “PBM E-score” value turn out when ATGAAGAG was run?
Its value is 0.0478.

GACATTAC was tested. Which “PBM E-score” value did it give?
Its value is 0.164.

ACAACCAT was tested. Which “PBM E-score” value did it give?
The value was 0.297.

Which “PBM E-score” value does the source give for GTACAAAC here?
The value was 0.0352.

Which “PBM E-score” value does the source give for AATAACCG here?
Its value is -0.0165.

With AATCTACG as the sequence, how does the “PBM E-score” value read?
Its value is -0.0149.

How did the “PBM E-score” value turn out when AATAAAGT was run?
The value was 0.265.

With AAAGTGAA as the sequence, how does the “PBM E-score” value read?
Its value is 0.164.

For AAAACTAT, which “PBM E-score” value is on record?
The value was 0.217.

Which “PBM E-score” value does the source give for GTCATTAA here?
The value was 0.203.

Which “PBM E-score” value does the source give for AAGCAAAA here?
Its value is 0.13.

CGCAAGCC was tested. Which “PBM E-score” value did it give?
Its value is 0.0476.

Which “PBM E-score” value does the source give for AGGAATAT here?
The value was 0.353.

For TAAGCTTA, which “PBM E-score” value is on record?
Its value is 0.102.

Which “PBM E-score” value does the source give for AATTCCGC here?
The value was 0.172.

How did the “PBM E-score” value turn out when ATTTTTTC was run?
Its value is 0.316.

With ATACGTGC as the sequence, how does the “PBM E-score” value read?
Its value is -0.058.

For GGAGAACA, which “PBM E-score” value is on record?
The value was 0.026.

Which “PBM E-score” value does the source give for AAAATTAT here?
The value was 0.358.

With GGCATAAA as the sequence, how does the “PBM E-score” value read?
The value was 0.167.

CCCAAGAG was tested. Which “PBM E-score” value did it give?
Its value is -0.146.

For ATTTTGTC, which “PBM E-score” value is on record?
Its value is 0.187.

How did the “PBM E-score” value turn out when GATTAATC was run?
Its value is 0.435.

For AGTTTTTC, which “PBM E-score” value is on record?
Its value is 0.295.

With CAAATACC as the sequence, how does the “PBM E-score” value read?
The value was 0.112.

With TCGATTAA as the sequence, how does the “PBM E-score” value read?
Its value is 0.288.

For CAAATATC, which “PBM E-score” value is on record?
Its value is 0.269.

Which “PBM E-score” value does the source give for ATCTAGAC here?
Its value is 0.107.

With TAGGAGGA as the sequence, how does the “PBM E-score” value read?
The value was 0.0316.

AATATCAT was tested. Which “PBM E-score” value did it give?
Its value is 0.294.

Which “PBM E-score” value does the source give for AAATTAGT here?
Its value is 0.206.

With AGTTGCGG as the sequence, how does the “PBM E-score” value read?
The value was 0.0698.

How did the “PBM E-score” value turn out when AAATTTGT was run?
The value was 0.303.

With GAAAAAAC as the sequence, how does the “PBM E-score” value read?
Its value is 0.265.

For ATCGTTTC, which “PBM E-score” value is on record?
The value was 0.184.

ATAGCTAT was tested. Which “PBM E-score” value did it give?
Its value is 0.13.

For GCACTTCC, which “PBM E-score” value is on record?
The value was -0.149.

For CAATTTCA, which “PBM E-score” value is on record?
Its value is 0.0349.

GACCATTA was tested. Which “PBM E-score” value did it give?
Its value is 0.2.

For ATTTCCTG, which “PBM E-score” value is on record?
Its value is 0.3.

With ACCAATAA as the sequence, how does the “PBM E-score” value read?
Its value is 0.107.

For ATTCTGAA, which “PBM E-score” value is on record?
The value was 0.187.

For CTGATTCC, which “PBM E-score” value is on record?
Its value is -0.0421.

How did the “PBM E-score” value turn out when AGTATTCC was run?
The value was 0.161.

With ATTAATTA as the sequence, how does the “PBM E-score” value read?
The value was 0.387.

How did the “PBM E-score” value turn out when CATAGGAA was run?
Its value is 0.0524.

ACGGAATC was tested. Which “PBM E-score” value did it give?
Its value is 0.113.

TCAAGAAA was tested. Which “PBM E-score” value did it give?
Its value is 0.291.

With ATCTTGCG as the sequence, how does the “PBM E-score” value read?
Its value is 0.0267.

For CTGGCCTA, which “PBM E-score” value is on record?
Its value is -0.0592.

Which “PBM E-score” value does the source give for ATAATGAT here?
The value was 0.203.

AAGATAAG was tested. Which “PBM E-score” value did it give?
The value was 0.0844.

CAATGAGG was tested. Which “PBM E-score” value did it give?
Its value is -0.14.

For ACAGCCTG, which “PBM E-score” value is on record?
Its value is -0.0521.

For GTCCACAA, which “PBM E-score” value is on record?
Its value is 0.0077.

With ATGATTCC as the sequence, how does the “PBM E-score” value read?
Its value is 0.336.
